Screen size: about 52,000 compounds; about 4,300 (8.3%) were called active. No stated cut-off is given here; in the data, active means survival mostly below about 52% (no sharp cut-off); inactive means mostly above about 56%. For the sample, actives were picked, then their nearest neighbours and some compounds at random.
The compounds below were run on DeltatarO mutant (assay: growth inhibition of S. aureus wild type versus tarO mutant, primary screen, teichoic acid synthesis inhibitors, RN4220, OD600 (AID 463173)). Conditions: OD600, 18 h, hits give low values, screened at 18.75 µg/mL (by protocol).
For `CCS(=O)(=O)c1ncc(Cl)c(C(=O)Nc2ccccc2)n1`, the survival was 52% (inactive).
`COc1ccc(C2c3c(oc4ccc(F)cc4c3=O)C(=O)N2Cc2ccc3c(c2)OCO3)cc1` (stereo unspecified) was tested, and the survival was 59% (inactive).
In the case of `COc1ccc(OC)c(NC(=O)c2cc(S(=O)(=O)NCCc3ccc(Cl)cc3)ccc2F)c1`, the survival is reported as 70% (inactive).
`CC(C)(C)NC(=O)C1CCN(c2nc3ccccc3nc2C(F)(F)F)CC1` was tested, and the survival was 63% (inactive).
With `COc1ccccc1CNC(=O)CCC1N=C2c3ccccc3N=C(SCc3ccc(Cl)cc3)N2C1=O` (stereo unspecified) the survival was 32% (active).
In the case of `COc1ccc(-c2cc(C(F)(F)F)nc(SCC(=O)NCCc3ccc(OC)c(OC)c3)n2)cc1`, the survival is reported as 59% (inactive).
With `Cc1cccc(-c2cc3nc(C)cc(NCCCn4ccnc4)n3n2)c1` the survival was 88% (inactive).
In the case of `Cn1c(=O)c2c(-c3ccccc3Cl)n(-c3cc(Cl)ccc3O)cc2n(C)c1=O`, the survival is reported as 53% (active).
In the case of `CCOc1ccc(NC(=O)CCS(=O)(=O)c2cccc3nonc23)cc1`, the survival is reported as 78% (inactive).
For `CCc1ccc(NC(=O)CN2C(=O)c3ccccc3Sc3ccc(C(=O)N4CCCC4)cc32)cc1`, the survival was 86% (inactive).
For `O=C(Cn1nnc(-c2ccc(Cl)cc2)n1)NCc1ccc(F)cc1`, the survival was 78% (inactive).
With `Cc1ccc(Cl)cc1N1CCN(c2nc3ccc(C(=O)c4ccccc4)cc3n3cnnc23)CC1` the survival was -4% (active).
In the case of `Cc1cccc(C)c1NS(=O)(=O)c1ccc2c(c1)[C@H]1C=CC[C@H]1[C@@H](c1ccc(Cl)cc1)N2`, the survival is reported as 53% (inactive).
With `CCCCSc1nc(-c2ccc(OC)cc2)ccc1C#N` the survival was 52% (inactive).
In the case of `O=C(CCSCc1cccc(Cl)c1)NCc1ccc(F)cc1Cl`, the survival is reported as 102% (inactive).
In the case of `Cc1ccccc1NC(=O)Cn1c(=O)n(Cc2ccc3c(c2)OCO3)c(=O)c2ccccc21`, the survival is reported as 97% (inactive).
With `COc1ccc(NCc2cc3cc4c(cc3n(CC(=O)Nc3ccc(C)cc3)c2=O)OCO4)cc1` the survival was 67% (inactive).
In the case of `CCC1Oc2ccc(C)cc2N(CC(=O)NCc2ccc(F)cc2)C1=O` (stereo unspecified), the survival is reported as 70% (inactive).
For `Cc1ccc(C(=O)c2oc3ccccc3c2NC(=O)COc2ccc(C(C)C)cc2)cc1`, the survival was 73% (inactive).
With `Cc1cccc(NC(=O)c2oc3ccccc3c2NC(=O)c2cc(=O)c3cc(Cl)ccc3o2)c1` the survival was 43% (active).
For `COc1ccccc1CNC(=O)CCC1N=C2c3ccccc3N=C(SCc3ccc(C)cc3)N2C1=O` (stereo unspecified), the survival was 112% (inactive).
`Cc1nc(N=C(N)N)nc2cc3c(cc12)OCO3` was tested, and the survival was 91% (inactive).
In the case of `CCc1cccc(C)c1NC(=O)CN1CCCN(Cc2ccccc2Cl)S1(=O)=O`, the survival is reported as 55% (inactive).
`Fc1ccc(N2CCN(c3ncnc4onc(-c5ccc(Cl)cc5)c34)CC2)cc1` was tested, and the survival was 65% (inactive).
`CCOc1ccc(C(=O)Nc2ccc(-c3nc4cc(C(C)C)ccc4o3)cc2)cc1Cl` was tested, and the survival was 65% (inactive).
With `CCn1c(=O)c2sccc2n2c(CCC(=O)N3CCN(c4ccc(C(C)=O)cc4)CC3)nnc12` the survival was 65% (inactive).
`CCOc1cccc2sc(N(Cc3cccnc3)C(C)=O)nc12` was tested, and the survival was 89% (inactive).
For `COC(=O)c1scc(-c2ccc(C)cc2)c1S(=O)(=O)N1CCN(c2ccc(OC)cc2)CC1`, the survival was 60% (inactive).
`Cc1cc2c(cc1NC(=O)c1ccc(C(C)(C)C)cc1)n(C)c(=O)c(=O)n2C` was tested, and the survival was 84% (inactive).
For `Clc1ccc(CCNC(c2ccc(Cl)cc2)c2nnc(-c3ccccc3)o2)cc1` (stereo unspecified), the survival was 98% (inactive).
With `CCOC(=O)c1cc2c(=O)n3ccccc3nc2n(CC(C)C)c1=NC(=O)c1c(-c2c(F)cccc2Cl)noc1C` the survival was 165% (inactive).
With `COc1ccccc1NC(=O)N1CCN(c2cc(-c3ccccc3)nc3ncnn23)CC1` the survival was 66% (inactive).
In the case of `Cc1nc2ccn(Cc3ccco3)c(=O)c2cc1C(=O)NCc1ccc(Cl)cc1`, the survival is reported as 47% (active).
In the case of `O=C(Oc1ccccc1Cl)c1cc(-c2ccc3c(c2)OCCO3)on1`, the survival is reported as -2% (active).
`CCOC(=O)c1ccccc1NC(=O)CCOc1ccccc1` was tested, and the survival was 22% (active).
`Cc1ccccc1-c1nc(NC(=O)CSc2ncnc3sc4c(c23)CCCC4)ns1` was tested, and the survival was 92% (inactive).
`COc1ccc(Nc2nc3ccc(C)cc3nc2-n2nc(C)cc2C)cc1Cl` was tested, and the survival was 69% (inactive).
`Cc1ccc(C(=O)Nc2cccc(-c3nc4ccccc4o3)c2)c(Cl)c1` was tested, and the survival was 53% (inactive).
For `COc1ccc(CNC(=O)c2ccc3c(c2)N(Cc2ccccc2C)C(=O)c2ccccc2S3=O)cc1` (stereo unspecified), the survival was 99% (inactive).
In the case of `COc1cccc(Nc2ccc3cc(S(=O)(=O)N4CCC(C)CC4)ccc3n2)c1`, the survival is reported as 88% (inactive).
With `Cc1ccc(N2CCN(C(=O)c3nn(C)c4c3CS(=O)(=O)c3ccccc3-4)CC2)c(C)c1` the survival was 77% (inactive).
`COC(=O)c1c(NC(=O)c2ccc(Cl)c(Cl)c2)sc2c1CCCC2` was tested, and the survival was 63% (inactive).
With `Cc1cc(C)c(NC(=O)CN(C)S(=O)(=O)c2ccc3c(c2)c(=O)n(C)c(=O)n3C)c(C)c1` the survival was 81% (inactive).
For `Clc1cccc(Nc2ncnc3c2nc2n3CCCCC2)c1`, the survival was 17% (active).
`COc1ccc(-c2noc(CN(C(=O)c3ccccc3Cl)C(C)C)n2)cc1` was tested, and the survival was 62% (inactive).
`COc1ccc(-c2nc(CN3CCC(C(=O)NCCCN4CCN(c5ccccc5F)CC4)CC3)c(C)o2)cc1OC` was tested, and the survival was 70% (inactive).
With `COc1ccc(-c2oc3ncn4nc(-c5ccccc5O)nc4c3c2-c2ccc(OC)cc2)cc1` the survival was 62% (inactive).
For `Cc1ccc(S(=O)(=O)CCC(=O)Nc2ccc(Br)cc2C)cc1`, the survival was 85% (inactive).
`COCCNC(=O)CSc1nc(-c2ccccc2)[nH]c1-c1ccc(OC)cc1` was tested, and the survival was 80% (inactive).
In the case of `COc1ccccc1NC(=O)c1c(NC(=O)COc2ccccc2)sc2c1CCCCC2`, the survival is reported as 85% (inactive).
`CCCSc1nnc2c(n1)OC(c1cccs1)Nc1ccc(Br)cc1-2` (stereo unspecified) was tested, and the survival was 30% (active).
In the case of `Cc1cc(C)c(Cn2c(=O)n(Cc3ccccc3)c(=O)c3c(C)c(C)sc32)c(C)c1`, the survival is reported as 49% (inactive).
In the case of `COc1ccc(CN(Cc2ccco2)c2cnc(S(C)(=O)=O)nc2C(=O)Nc2ccc(C)c(C)c2)cc1`, the survival is reported as 44% (active).
`CCN1C(=O)c2ccccc2Sc2ccc(NC(=O)Nc3ccc(Br)c(C)c3)cc21` was tested, and the survival was 71% (inactive).
`Cc1cccc(NC(=O)CSc2nc3c([nH]c4ccccc43)c(=O)n2-c2ccc(F)cc2)c1C` was tested, and the survival was 49% (inactive).
For `Cc1ccc(-n2c(=O)c3c(C)c(C)sc3n(Cc3ccc(F)cc3Cl)c2=O)cc1C`, the survival was 38% (active).

Source: PubChem BioAssay AID463173 (ICCB-Longwood Screening Facility, Harvard Medical School, 2010)
